Most compounds without a hit are left out; they make up all but 1.7% or so of the library.
hERG WT inh – qHTS for Inhibitors of KCHN2 3.1: Wildtype qHTS | U2OS, BacMam KCNH2, thallium flux FluxOr; stronger effect = lower value | activity change, % at 1.84 µM | 340,000 tested, 0.37% active;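 active = maximum activity change below -70%; inconclusive = maximum activity change between -70% and -50%; inactive = maximum activity change above -50%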
Target sequence (Q12809 whole entry, looked up): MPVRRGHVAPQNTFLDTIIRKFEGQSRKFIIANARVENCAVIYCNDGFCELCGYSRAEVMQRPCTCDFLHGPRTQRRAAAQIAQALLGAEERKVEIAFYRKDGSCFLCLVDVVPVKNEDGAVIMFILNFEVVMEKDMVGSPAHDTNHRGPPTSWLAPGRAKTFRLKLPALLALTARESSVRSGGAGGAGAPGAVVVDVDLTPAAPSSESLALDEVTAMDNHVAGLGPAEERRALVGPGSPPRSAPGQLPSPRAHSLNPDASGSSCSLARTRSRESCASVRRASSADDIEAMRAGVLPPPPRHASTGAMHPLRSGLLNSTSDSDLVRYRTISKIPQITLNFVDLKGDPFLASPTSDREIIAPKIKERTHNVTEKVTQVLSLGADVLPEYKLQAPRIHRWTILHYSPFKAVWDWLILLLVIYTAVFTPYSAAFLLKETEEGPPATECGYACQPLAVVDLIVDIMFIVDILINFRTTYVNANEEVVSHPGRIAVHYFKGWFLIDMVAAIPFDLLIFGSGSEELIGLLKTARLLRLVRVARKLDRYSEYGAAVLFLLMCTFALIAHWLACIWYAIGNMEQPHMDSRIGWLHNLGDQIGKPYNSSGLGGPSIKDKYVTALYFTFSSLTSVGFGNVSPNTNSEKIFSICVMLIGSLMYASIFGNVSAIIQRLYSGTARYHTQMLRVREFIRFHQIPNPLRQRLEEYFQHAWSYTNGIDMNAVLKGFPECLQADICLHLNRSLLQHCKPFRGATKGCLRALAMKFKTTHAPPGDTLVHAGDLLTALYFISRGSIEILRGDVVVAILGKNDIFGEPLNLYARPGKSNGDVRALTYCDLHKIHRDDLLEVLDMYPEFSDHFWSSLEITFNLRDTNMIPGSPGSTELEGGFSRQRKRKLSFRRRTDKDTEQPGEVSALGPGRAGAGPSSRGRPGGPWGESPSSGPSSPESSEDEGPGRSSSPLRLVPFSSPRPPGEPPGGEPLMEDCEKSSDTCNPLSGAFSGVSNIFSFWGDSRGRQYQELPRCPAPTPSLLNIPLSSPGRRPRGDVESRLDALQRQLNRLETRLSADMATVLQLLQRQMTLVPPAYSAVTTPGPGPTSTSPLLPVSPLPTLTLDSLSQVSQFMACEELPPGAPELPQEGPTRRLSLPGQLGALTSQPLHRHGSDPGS
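U2OS cells were transduced with wild-type KCNH2 virus (2.03 x 10^8 / mL) for 4 h at room temperature, then cultured overnight at 37 C. Thallium flux was read with FluxOr dye. Rate constants were normalized to DMSO controls.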
KCNH2 3.1 block – qHTS for Inhibitors of KCHN2 3.1: Mutant qHTS | U2OS KCNH2 3.1, thallium flux FluxOr; stronger effect = lower value | activity change, % (tested at about 1.8 µM) | 340,000 tested, 0.95% active | Potassium voltage-gated channel subfamily H member 2, brain isoform KCNH2 3.1 (human) | AID 720553, 2013;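 active = maximum activity change below -70%; inconclusive = maximum activity change from -70% to -50%; inactive = maximum activity change above -50%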;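 note: thallium influx rate constant from kinetic fluorescence after stimulation buffer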
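Kinetic fluorescence (2 min after stimulation buffer) measures Tl+ influx through KCNH2 3.1 expressed by viral transduction in U2OS cells; the rate constant is normalized against DMSO controls serving as positive and negative references.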
TRHR ag – qHTS for Small Molecule Agonists and Allosteric Enhancers of Human TRH Receptor: Primary Screen for Agonists; TRHR cells, calcium flux fluo-8, FDSS agonist mode; AID 493084, 2011; 360,000 tested, 0.18% active; Thyrotropin-releasing hormone receptor (Homo sapiens), P34981; activation, % at 2 µM; in the data active = activation above about 30%
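Steps: seed TRHR cells overnight; add fluo-8 no-wash Ca dye, RT 30 min–1.5 h; record 10 s baseline; pin-transfer compounds; monitor fluorescence 1 cycle/s for the agonist window. Calcium increases flag candidate agonists.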
TRHR PAM – qHTS for Small Molecule Agonists and Allosteric Enhancers of Human TRH Receptor: Primary Screen for Enhancers | Thyrotropin-releasing hormone receptor (Homo sapiens), P34981 | enhancement, % at 2 µM | 360,000 tested, 0.66% active | TRHR cells, fluo-8 calcium fluorescence, EC20 TRH enhancement; in the data active = enhancement above about 30%
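TRHR-expressing cells loaded with fluo-8 calcium dye were read kinetically (ex 480/em 530) during compound addition, then stimulated with an EC20 of TRH (10 nM final). Enhancement of the Gq-mediated intracellular calcium response was scored.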
TRPML1 ag – qHTS for Agonists of the Human Mucolipin Transient Receptor Potential 1 (TRPML1). Mucolipin-1 (Homo sapiens), Q9GZU1. TRPML1-expressing cells, Ca2+ dye fluorescence, FDSS. activation, % (no concentration beside the values). 410,000 tested, 0.12% active. AID 624414, 2012; in the data active = activation above about 50%; inconclusive = mostly about 30% to 49%
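Tet-induced TRPML1-DL cells, 1,500 per well, cultured overnight, were loaded with a no-wash Ca2+ dye for 45–90 min. Calcium fluorescence was recorded on the FDSS for 110 s after compound addition, before the EC80 agonist (4 uM 54-4) was added.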
TRPML1 blocker – qHTS for Inhibitors of the Human Mucolipin Transient Receptor Potential 1 (TRPML1); activity change, negative = inhibition, % (concentration not given with the values); Mucolipin-1 (Homo sapiens), Q9GZU1; TRPML1-inducible cells, Ca2+ dye fluorescence, FDSS; stronger effect = lower value; inhibition of EC80 agonist-evoked calcium signal; 390,000 tested, 0.02% active; in the data active = activity change below about -50%; inconclusive = between about -30% and that limit;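 note: stimulus is agonist 54-4 at its EC80 concentration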
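TRPML1-DL cells, Tet-induced overnight (~16 h, 37 °C) at 1,500 cells/well, were loaded with Ca8 no-wash dye plus quencher for 45-90 min at room temperature. Compounds were pinned during FDSS kinetic reading; agonist 54-4 at EC80 (4 uM final) then added.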
Hits are given with their value; i = inactive; ? = inconclusive; nt = no result given.

SMILES	hERG WT inh	KCNH2 3.1 block	TRHR ag	TRHR PAM	TRPML1 ag	TRPML1 blocker
Cc1cc2c(C(F)(F)F)cc(=O)oc2c2c1NCCC2	i	i	91	i	?	i
O=P1(Oc2ccccc2)CC=CC(COC(c2ccccc2)(c2ccccc2)c2ccccc2)O1 (configuration not stated)	nt	nt	nt	nt	i	i
CC(N)c1cccc(Cl)c1Cl (configuration not stated)	nt	nt	nt	nt	i	nt
CCSC1=NN1c1cc(C)nc(N)n1	i	-95	i	i	i	i
Cc1ccc(NC(=O)CN2C(=O)CN=C(c3ccccc3)c3ccccc32)cc1Cl	nt	nt	i	i	i	i
O=C1NC(=O)C(=C/C=C/c2coc3ccc(Br)cc3c2=O)C(=O)N1	nt	nt	41	i	nt	nt
CCOC(=O)C1(CCOc2ccccc2)CCN(Cc2ccc(C)s2)CC1	-94	-84	i	i	i	i
c1ccc(CCCN2CCN(CCOC(c3ccccc3)c3ccccc3)CC2)cc1	?	-117	nt	nt	i	i
CCOc1ccc(-c2c(C)n(-c3ccc(OCC)cc3)c3[n+]2CCCCC3)cc1	i	-112	i	i	i	i
Cc1ccc(-c2nc3c(=O)n(C)c(=O)nc-3n(C)n2)cc1	nt	nt	nt	nt	i	nt
C=CCNC(=S)N1Cc2ccccc2-n2nncc2C1	-120	i	nt	nt	i	i
Fc1ccc(C(OCCN2CCCC2)c2ccc(Br)cc2)cc1 (configuration not stated)	?	-72	i	i	i	i
COC(=O)C1=C(c2ccc(S(C)(=O)=O)cc2)C[C@@H]2CC[C@H]1N2C(=O)N1CCC(C)CC1	i	-99	nt	nt	i	i
COC(=O)C1=C(c2ccc(F)cc2OCc2ccccc2)C[C@@H]2CC[C@H]1N2C(=O)N1CCC(O)CC1	i	i	i	37	i	i
Clc1ccc2c(c1)C(c1ccccc1Cl)=NCc1nnc(N3CCN(CCSc4ccccc4)CC3)n1-2	-153	i	i	i	i	i
O=c1cc(C(F)(F)F)c2cc3c4c(c2o1)CCCN4CCC3	-72	-109	240	i	106	i
COc1ccc(OC)c(CCNCc2c(C(=O)O)c(C)n(Cc3ccc(F)cc3Cl)c2C)c1	nt	nt	i	i	i	i
CCOC(=O)C1(CCc2ccccc2)CCN(Cc2ccc(NC(C)=O)cc2)CC1	i	i	i	i	i	i
CC(C)NC(C)C(=O)c1ccc2ccccc2c1 (configuration not stated)	i	i	i	37	i	i
Cc1ccc(-c2nc3ccccc3c(=O)n2-c2ccc(O)cc2)cc1	i	i	i	i	i	i
Ic1ccccc1CN[C@@H]1C2CCN(CC2)[C@@H]1C(c1ccccc1)c1ccccc1	i	-75	i	i	i	i
CC(=O)O[C@H]1CC[C@]2(C=O)C3CC[C@]4(C)[C@@H](C5=CC(=O)OC5)CC[C@]4(O)C3CC[C@]2(O)C1 (some centres not stated)	nt	nt	nt	nt	i	i
C=CCNC(=S)N1Cc2cc(Br)ccc2-n2nncc2C1	nt	nt	nt	nt	i	nt
Nc1ccc(CCN2CCN(c3cccc(C(F)(F)F)c3)CC2)cc1	i	-72	nt	nt	i	i
O=C(Nc1ccc(Br)cc1C(=O)c1ccccc1Cl)c1ccccc1F	nt	nt	i	i	77	i
SMILES	hERG WT inh	KCNH2 3.1 block	TRHR ag	TRHR PAM	TRPML1 ag	TRPML1 blocker
COC(=O)C1=C(c2ccccc2OCc2ccccc2)C[C@@H]2CC[C@H]1N2C(=O)NCc1ccc(Br)cc1	i	-82	i	i	i	i
O=C(CN1CCOCC1)c1cccc([N+](=O)[O-])c1	nt	nt	nt	nt	i	nt
COC[C@H]1OC(=O)c2coc3c2[C@@]1(C)C1=C(C3=O)C2CCC(=O)[C@@]2(C)C[C@H]1OC(C)=O (some centres not stated)	nt	nt	nt	nt	i	nt
C[C@H]1CC[C@@H]2[C@@H](C)[C@H]3C(C[C@H]4C5CC[C@H]6C[C@@H](O)CC[C@]6(C)C5CC[C@]34C)N2C1 (some centres not stated)	nt	nt	nt	nt	i	i
CC(C)(C)P(=O)(NCc1ccccc1)c1ccccc1 (configuration not stated)	i	i	i	i	i	i
COc1ccc2[nH]c(C)c(CCNCc3cc(OC)c(OC)c(OC)c3)c2c1	i	i	i	i	i	i
CCCCCCn1c(O)c(C=NC2CCN(Cc3ccccc3)CC2)c(=O)[nH]c1=O	i	-95	i	i	i	i
N#Cc1cc2c(nc1SCC(=O)Nc1ccc(F)c(Cl)c1)C1CCN2CC1	nt	nt	i	i	i	i
COc1cc(C2c3cc4c(c(O)c3CC3COC(=O)C32)OCO4)cc(OC)c1O (configuration not stated)	nt	nt	nt	nt	i	nt
Cc1ccc(-n2c(/C=C/c3ccc(Br)s3)nc3ccccc3c2=O)cc1C	nt	nt	i	i	i	i
CCOC(=O)C1(CCc2ccccc2)CCN(Cc2ccc3c(c2)OCCO3)CC1	i	-113	i	i	i	i
Cc1ccsc1C(=O)C1CCCN(Cc2cccn2-c2ccccn2)C1 (configuration not stated)	i	-75	i	i	i	i
CSc1ccc(CN2CCN(c3ccccc3C)CC2)cc1	-129	-114	i	i	i	i
COC(=O)C1=C(c2cccc(OC)c2OC)C[C@@H]2CC[C@H]1N2C(=O)NCCO	i	i	nt	nt	i	i
CN(C)c1ccc(N=O)cc1	nt	nt	nt	nt	i	nt
CC1(C)N([O])C(c2ccc(C(=O)O)cc2)=[N+]([O-])C1(C)C	nt	nt	nt	nt	i	nt
O=C(Nc1ccc2c(c1)OCO2)c1cccn(Cc2ccc(F)cc2)c1=O	nt	nt	i	i	i	i
Oc1ccc(Cl)cc1CN1CCN(Cc2ccccc2)CC1	i	i	i	31	i	i
Cc1ccc(C(=O)CN2CCOCC2)cc1	nt	nt	nt	nt	i	nt
COc1ccc(OCC(=O)N2CCCC(N3CCN(c4ccccc4C)CC3)C2)cc1 (configuration not stated)	i	-74	i	i	i	i
COc1ccc(OCC(=O)N2CCN(Cc3cccc(OC)c3OC)CC2)cc1	nt	nt	i	i	i	i
COc1ccc(CNCCc2c(C)[nH]c3ccc(OC(F)(F)F)cc23)c(OC)c1	i	-78	i	i	i	i
